In all, about 220,000 compounds went through this assay and about 16,000 (7.3%) were called active. Roughly 25% stayed inconclusive and do not appear here. Calls follow the shape of the dose curve; as a rule, active = well fitted inhibition curve with a large enough effect (not every such curve was filed as active); inconclusive = small, poorly fitted or top-dose-only effect, or another doubt; inactive = no such curve, though single readings can be large or run the other way. Shown is part of a subset that was picked to be rich in actives.
What follows are compounds tested against Aldehyde dehydrogenase 1A1 (Homo sapiens) (UniProt P00352) (assay: qHTS Assay for Inhibitors of Aldehyde Dehydrogenase 1 (ALDH1A1)). Details: Purified ALDH1A1, NADH fluorescence, propionaldehyde substrate; series mostly up to 75.3 µM; activity, negative = inhibition: at the top concentration.
Aldehyde dehydrogenase 1A1 (Homo sapiens), sequence (P00352 whole entry, looked up): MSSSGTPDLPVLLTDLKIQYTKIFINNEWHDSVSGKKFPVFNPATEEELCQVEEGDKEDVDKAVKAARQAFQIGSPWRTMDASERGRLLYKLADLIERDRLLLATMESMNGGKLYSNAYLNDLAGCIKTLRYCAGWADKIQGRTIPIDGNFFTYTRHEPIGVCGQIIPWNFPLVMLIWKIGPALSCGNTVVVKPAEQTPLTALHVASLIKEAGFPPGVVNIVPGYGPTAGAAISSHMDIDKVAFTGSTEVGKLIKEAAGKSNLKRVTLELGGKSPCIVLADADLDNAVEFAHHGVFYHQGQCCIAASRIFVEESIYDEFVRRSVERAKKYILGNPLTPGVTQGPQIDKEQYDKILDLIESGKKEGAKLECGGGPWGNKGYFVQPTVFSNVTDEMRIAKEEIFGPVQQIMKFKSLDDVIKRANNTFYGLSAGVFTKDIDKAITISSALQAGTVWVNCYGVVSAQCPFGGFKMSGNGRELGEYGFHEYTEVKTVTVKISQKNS

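For activity, negative = inhibition in this document: plate controls were no enzyme wells and a reference inhibitor.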
Potency is read from the fitted curve at half-maximal effect.

SMILES	activity, negative = inhibition	Potency
CCOc1cnc(C(=O)NNC(=O)c2ccccc2Br)o1	2.5% (inactive)	–
NNC(=O)C1CC(O)CN1S(=O)(=O)c1ccc(Cl)cc1 (stereo not given)	4.39% (inactive)	–
CCC1(CC)Cc2ccccc2-c2nc3ccccc3c(=O)n21	–	15.8 µM (active)
O=C(COC(=O)c1ccc2c(c1)OCCO2)NCc1ccccc1	2.29% (inactive)	–
Cc1[nH][nH]c(=O)c1N=Nc1ccccc1	8.64% (inactive)	–
Clc1cccc(N=C2NN=C(c3ccc4c(c3)OCCO4)CS2)c1	–	28.2 µM (active)
Cc1cccc(N2CCN(c3ccc(C(N)=O)cc3[N+](=O)[O-])CC2)c1C	-1.28% (inactive)	–
COC(=O)c1c(C)oc2ccc(N(C(=O)Oc3ccccc3)S(=O)(=O)c3ccccc3)cc12	-1.58% (inactive)	–
COc1ccc(C2/C(=C(/O)c3ccc(OC(C)C)cc3)C(=O)C(=O)N2CCCN2CCOCC2)cc1 (stereo not given)	–	25.1 µM (active)
COc1ccc(NS(=O)(=O)c2ccc(NC(C)=O)cc2)cc1OC	1.33% (inactive)	–
O=C(Cn1nnc2ccccc2c1=O)NCc1ccc(Cl)cc1	0.87% (inactive)	–
CC(C)c1ccc(N2CCN(C(=O)c3ccccc3NC(=O)/C=C(\C(=O)O)c3ccccc3)CC2)cc1	–	22.4 µM (active)
CCCC(c1nnnn1C(C)(C)C)N1CCN(Cc2ccccc2)CC1 (stereo not given)	-2.73% (inactive)	–
CCOC(=O)c1ccc(NC(=S)Nc2cc(C)cc(C)n2)cc1	8.93% (inactive)	–
CC(C)(C)c1cc(NC(=O)NN2CCOCC2)nn1-c1c(Cl)cc(Cl)cc1Cl	-0.397% (inactive)	–
CCc1ccc(/C=C2\SC(N3CCOCC3)=NC2=O)cc1	1.81% (inactive)	–
OCC1(Cc2ccccc2)CCN(Cc2cc3ccccc3o2)CC1	5.22% (inactive)	–
CC(C)C(=O)NCc1cc(-c2ccc(Cl)cc2)no1	14.5% (inactive)	–
CCOC(=O)C(C)n1nc(-c2ccccc2)c2ccccc2c1=O (stereo not given)	-4.13% (inactive)	–
Cc1cc(-c2ccc(/C=N/n3cnnc3)o2)c([N+](=O)[O-])cc1C	–	10 µM (active)
CC(C)NC(=O)c1ccc(Cl)cc1Cl	-1.33% (inactive)	–
OCCCC1CCCCN1Cc1nc(Cc2ccccc2Cl)no1 (stereo not given)	4.73% (inactive)	–
COc1ccc(OC)c(N=Cc2c(O)[nH]c3ccccc23)c1	-3.97% (inactive)	–
Cc1cc(C)c2c(-n3cccc3)c(C(=O)NNS(=O)(=O)c3ccc(F)cc3)sc2n1	–	2.24 µM (active)
CN(C)c1ccc(/C=C/C(=O)c2ccc(O)cc2)cc1[N+](=O)[O-]	–	17.8 µM (active)
CC(=O)Nc1cccc(-c2cnc3ccccc3n2)c1	3.58% (inactive)	–
CCOC(=O)CN(C)Cc1c[nH]c2ccccc12	–	22.4 µM (active)

SMILES	activity, negative = inhibition	Potency
COc1cccc(NC(=O)CN(C)CC(=O)Nc2ccc3c(c2)CCC3)c1	-7.54% (inactive)	–
O=C(O)c1ccccc1-c1ccccc1C(=O)NCc1cccnc1	-2.71% (inactive)	–
COC(=O)C1=C(C)N(c2ccc(C)cc2)/C(=C/c2ccc(O)cc2)C1=O	1.55% (inactive)	–
Cc1ccc(N(C(=O)Cc2cccs2)C2C=CS(=O)(=O)C2)cc1Cl (stereo not given)	-10.7% (inactive)	–
O=C(Cn1c(N2CCN(C/C=C/c3ccccc3)CC2)nc2ccccc21)c1ccccc1	3.06% (inactive)	–
CCOC(=O)C1CCc2nc3ccccc3c(=O)n21 (stereo not given)	12.2% (inactive)	–
Cc1nn(CC2CC2)c(=O)n1N(C)c1ncc(C(F)(F)F)cc1Cl	11.8% (inactive)	–
CCOC(=O)N1CCN(Cc2nc3c(c(=O)n(C)c(=O)n3C)n2Cc2ccccc2)CC1	–	0.126 µM (active)
CCn1c(COc2ccccc2)nnc1SCC(=O)NCc1ccco1	12.4% (inactive)	–
CCC1(CC)NC(=O)N(Cc2nc3ccccc3s2)C1=O	-2.71% (inactive)	–
Cc1ccc(-c2cc(C(=O)NN)n[nH]2)o1	9.31% (inactive)	–
CCc1c(C)sc(NC(=O)OC)c1C(=O)N1CCOCC1	0.994% (inactive)	–
NC(=O)COC(=O)c1cc(S(=O)(=O)N2CCN(c3ccccc3)CC2)ccc1Cl	2.01% (inactive)	–
O=C(/C=C/NNC(=O)c1cccc(Br)c1)c1ccccc1	–	2.82 µM (active)
NC(=O)c1ccsc1NC(=O)c1ccco1	–	25.1 µM (active)
CCOC(=O)c1c(NC(C)=O)sc2c(O)c(Br)ccc12	-12.2% (inactive)	–
O=C(CSc1nnc(-c2ccc(NS(=O)(=O)c3ccccc3)cc2)o1)NCC1CCCO1 (stereo not given)	-1.79% (inactive)	–
Cn1c(=O)n(CCc2ccccc2)c(=O)c2c1nc1n2CCCN1c1ccccc1	–	8.91 µM (active)
COc1cccc(C(=O)Nc2nc3ccc(S(C)(=O)=O)cc3s2)c1	-1.22% (inactive)	–
O=C(C1CCN(S(=O)(=O)c2ccc(Br)s2)CC1)N1CCN(C2CCCCC2)CC1	-12.8% (inactive)	–
CCc1ccc(C(=O)OCC(=O)NCC(F)(F)F)cc1	-2.12% (inactive)	–
CCOC(=O)C1CCN(C(=O)c2ccccc2N(C)S(=O)(=O)c2ccccc2)CC1	5.9% (inactive)	–
COc1cccc(NS(=O)(=O)c2ccc3[nH]cc(C(=O)NCCCOC(C)C)c(=O)c3c2)c1	–	11.2 µM (active)
COC(=O)CNC(=O)c1ccc2c(c1)S(=O)(=O)c1ccccc1C2=O	–	11.2 µM (active)
COc1ccccc1Cn1c(C)nnc1-c1cnn(C)c1N	-12% (inactive)	–
Cc1cccc(C2c3[nH]c4ccccc4c3CCN2C(=O)c2cc(-c3cccn3C)n[nH]2)n1 (stereo not given)	-6.8% (inactive)	–
CC1(C)CC(CC(=O)O)C(=O)O1 (stereo not given)	-1.05% (inactive)	–

SMILES	activity, negative = inhibition	Potency
COC(=O)CSC1=C(C#N)C(c2ccccc2OC)C(C(=O)OC)C(=O)N1 (stereo not given)	5.25% (inactive)	–
CC(C)OCCCNC(=O)c1cc(Sc2ccc(F)cc2)nc2ccccc12	-5.97% (inactive)	–
CC(Sc1nc2c([nH]c3ccccc32)c(=O)n1C)c1ccccc1 (stereo not given)	-5.21% (inactive)	–
COC(=O)C1C(=O)NCC1c1ccc(OC)cc1 (stereo not given)	-7.46% (inactive)	–
Cc1ccc(-c2c[n+](=O)c3c(n2[O-])CCC3)cc1	7.22% (inactive)	–
[O-][n+]1c2c(nn1-c1ccc(Cl)c(Cl)c1)-c1nonc1CC2	12.6% (inactive)	–
CCC(=O)Nc1sc(C(=O)Nc2ccccc2)c(C)c1C(=O)OC	1.12% (inactive)	–
COC(=O)CC1=NN(c2nc(C)cc(C)n2)C(=O)C1	2.76% (inactive)	–
CC1=CC(C)(C)NC(=S)N1c1ccccc1	4% (inactive)	–
CCn1c(SCc2cc(=O)n3ccsc3n2)nc2ccccc21	9.12% (inactive)	–
NC(CSC12CC3CC(CC(C3)C1)C2)C(=O)O (stereo not given)	–	12.6 µM (active)
COc1cc(C(=O)NC(=S)NCc2ccco2)cc(OC)c1OC	–	5.01 µM (active)
CCOC(=O)C1=C(C)NC(=O)N(C(C)=O)C1c1ccc(Cl)cc1 (stereo not given)	-0.324% (inactive)	–
CCN(CC(=O)Nc1ccc(Cl)c(S(=O)(=O)N(C)C)c1)Cc1nc2ccccc2c(=O)[nH]1	–	25.1 µM (active)
CCN(CC)CCN(C(=O)c1ccc(N2C(=O)CCC2=O)cc1)c1nc2cc3c(cc2s1)OCO3	–	20 µM (active)
O=c1c2ccccc2oc2nc(C3CCCCC3)n(Cc3ccco3)c(=O)c12	-10.5% (inactive)	–
CC(O)C(NS(=O)(=O)c1ccc(Cl)cc1)C(=O)OCc1cc([N+](=O)[O-])cc2c1OCOC2 (stereo not given)	1.81% (inactive)	–
O=C(CN1CCN(c2ccc(O)cc2)CC1)Nc1cc(S(=O)(=O)N2CCOCC2)ccc1Cl	–	25.1 µM (active)
CCOc1ccc(-c2ccc(SCC(=O)N3CCOCC3)nn2)cc1	1.06% (inactive)	–
CCOC(=O)CNC(=O)/C(=C\c1ccc(F)cc1)NC(=O)c1ccccc1	16.3% (inactive)	–
CN(C)c1ccc(C(=S)N2CCN(C(=S)Nc3ccc(Cl)cc3)CC2)cc1	5.85% (inactive)	–
S=C(NCc1cccnc1)Nc1ccc(Cl)cc1Cl	-4.79% (inactive)	–
Cc1ccc(S(=O)(=O)N2CCN(CC(=O)N/N=C/c3ccc(Br)s3)CC2)cc1	0.942% (inactive)	–
Fc1ccc(N2CCN(Cc3cnc(Oc4ccc(Br)cc4)s3)CC2)cc1	-1.13% (inactive)	–
Cc1nccc(-c2ccc(-n3c(C)ccc3C)cc2)n1	-3.39% (inactive)	–
CSCCC(NS(=O)(=O)/C=C/c1ccccc1)C(=O)N1CCC(C)CC1 (stereo not given)	–	14.1 µM (active)
CCO[C@@H]1OC(C(=O)N2CCOCC2)=C[C@H](C)[C@H]1CCCO	2.13% (inactive)	–

SMILES	activity, negative = inhibition	Potency
CC(C)C(=O)Nc1c(O)c2ccccc2[nH]c1=O	-14.2% (inactive)	–
C/C=C/c1ccc(OCC(O)CN2CCCCCCC2)c(OC)c1 (stereo not given)	-7.83% (inactive)	–
CCOc1ccc(NC(=O)Nc2cc(C)ccc2OC)cc1	-8.82% (inactive)	–
Cc1ccc(C2CCN(C(=S)Nc3cccc(Cl)c3)C2)cc1 (stereo not given)	-1.08% (inactive)	–
COc1ccnc(Oc2ccccc2)c1-c1ncn[nH]1	-0.551% (inactive)	–
O=c1c2ccccc2nnn1CSc1nnnn1-c1ccccc1	-10.9% (inactive)	–
COCCNC(=S)N(Cc1cccnc1)Cc1ccc(OC)c(OC)c1	12.2% (inactive)	–
O=C(CN1CCN(C(=O)c2cccc(F)c2)CC1)Nc1ccccc1F	–	12.6 µM (active)
Fc1cccc2ncnc(OCc3ccccc3)c12	-1.42% (inactive)	–
Cc1ccc2nsnc2c1S(=O)(=O)N1CCCC1C(=O)O (stereo not given)	-3.73% (inactive)	–
CC[C@H](C)[C@@H](NC(=O)O[C@@H]1C(=O)c2cc(OC)ccc2O[C@H]1c1cccc(OC)c1)C(=O)OC	0.104% (inactive)	–
COC(=O)C1=C(C(=O)OC)[C@@H]2N(Cc3ccccc3)c3ccccc3[C@@]23C[C@@H](C(=O)OC)N(S(=O)(=O)c2ccc(C(F)(F)F)cc2)C3=N1	3.2% [at 13.5 µM] (inactive)	–
COc1ccc(CCN(C(=O)COc2ccccc2)c2nc(-c3ccccc3)cs2)cc1OC	-1.23% (inactive)	–
CCOCC(=O)Nc1cc(OC)c(Cl)cc1OC	-7.89% (inactive)	–
C#CC(C)(C)NC(=O)CSc1nc2c(c(=O)n(C)c(=O)n2C)n1CCCC	16.5% (inactive)	–
CCn1c(SCC(=O)NCC2CCCO2)nc2cc(S(=O)(=O)N3CCCCC3)ccc21 (stereo not given)	-10.7% (inactive)	–
N/C(=N\S(=O)(=O)c1cc(C(F)(F)F)cc(C(F)(F)F)c1)c1cccs1	-0.599% (inactive)	–
Cc1cc(NC(=O)CN2CCCC(C)C2)n(-c2nc3ccccc3s2)n1 (stereo not given)	0.548% (inactive)	–
CCOCCCNCc1ccc(OCc2ccc(F)cc2)c(OC)c1	0.342% (inactive)	–
Nc1c(C(=O)NCc2ccccc2)nnn1Cc1cccc(Cl)c1	14.8% (inactive)	–
Cc1cccc(NC(=O)CN2C(=O)c3ccccc3C2=O)c1C	11.6% (inactive)	–
C/C(=N\NC(=O)c1cccc(N2CCCC2=O)c1)c1ccc(N)cc1	-7.57% (inactive)	–
N#Cc1cccc(Nc2c3c(nc4ccccc24)CCCC3)c1	2.92% (inactive)	–
Cc1cc(C)nc(SCC(=O)N(C)C)n1	13.8% (inactive)	–

— PubChem BioAssay AID1030 (National Center for Advancing Translational Sciences (NCATS), 2008)
